Assay [1] concerns Plasmodium falciparum Sir2 (PF13_0152, Sir2A). Nature of the assay: pfSir2 binders on small-molecule microarrays, primary screen, biochemical, small-molecule microarray, 635 nm fluorescence (AID 1098).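 Note: score merges spot fluorescence intensity with its signal-to-noise ratio.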 As to conditions: small-molecule microarray binding, fluorescence 635 nm; higher = more signal.
The nature of assay [2]: small-molecule microarray binders of probe aDKK1, primary screen, biochemical, biotinylated probe, 635/667 nm fluorescence (AID 1099).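 Note: score merges 667nm spot fluorescence with signal to noise across triplicate slides.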 As to conditions: higher = more signal.
A short description of assay [3]: small-molecule microarray binders of probe aCHRDL2, primary screen, biochemical, biotinylated probe, 635/667 nm fluorescence (AID 1100). As to conditions: higher = more signal.
Assay [4] in a line: splicing luciferase reporter signal modulators, primary screen, spliceosome inhibition project, cell-based, HEK293, splice +/- reporter (AID 1101).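 Note: HEK293 cells carrying a splicing-competent luciferase reporter gene; test concentration not given here.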 As to conditions: luminescence, 24 h, higher = more signal, called active from +8 up or from −8 down. Background: In a reporter assay the amount or activity of a reporter protein is the signal.
The target of assay [5] is Fibroblast growth factor 10 (Homo sapiens) (UniProt O15520). Nature of the assay: FGF10 binders on small-molecule microarrays, primary screen, biochemical, small-molecule microarray, 635 nm fluorescence (AID 1102). As to conditions: FGF10 binding, fluorescence 635 nm, higher = more signal.
Sequence of Fibroblast growth factor 10 (Homo sapiens) (O15520 whole entry, looked up): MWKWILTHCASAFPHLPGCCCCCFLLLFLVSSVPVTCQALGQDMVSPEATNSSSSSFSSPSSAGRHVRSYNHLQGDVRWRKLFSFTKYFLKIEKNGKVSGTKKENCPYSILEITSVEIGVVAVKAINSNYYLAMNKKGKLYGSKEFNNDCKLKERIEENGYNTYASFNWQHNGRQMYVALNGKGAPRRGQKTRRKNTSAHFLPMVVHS
The test system of assay [6] is glycogen synthase kinase-3 (GSK3A per assay name; protocol says GSK3B). Put plainly: GSK3 binders on small-molecule microarrays, primary screen, biochemical, small-molecule microarray, 635 nm fluorescence, GSK3A (AID 1103). Note: the record names both GSK3A and GSK3B. As to conditions: small-molecule microarray binding, fluorescence 635 nm; higher = more signal.
Assay [7] addresses Epidermal growth factor receptor (Homo sapiens) (UniProt P00533). Put plainly: EGFR binders on small-molecule microarrays, primary screen, biochemical, small-molecule microarray, 635 nm fluorescence (AID 1104).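 Note: score merges 667 nm emission intensity with spot signal to noise over triplicate slides.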 As to conditions: EGFR binding, higher = more signal.
The target in assay [8] is Follistatin-related protein 3 (Homo sapiens) (UniProt O95633). Put plainly: FSTL3 binders on small-molecule microarrays, primary screen, biochemical, small-molecule microarray, 635 nm fluorescence (AID 1105).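 Note: score merges emission near 667 nm and signal to noise per printed spot across three slides.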 As to conditions: FSTL3 binding, higher = more signal.
Sequence of Follistatin-related protein 3 (Homo sapiens) (O95633 whole entry, looked up): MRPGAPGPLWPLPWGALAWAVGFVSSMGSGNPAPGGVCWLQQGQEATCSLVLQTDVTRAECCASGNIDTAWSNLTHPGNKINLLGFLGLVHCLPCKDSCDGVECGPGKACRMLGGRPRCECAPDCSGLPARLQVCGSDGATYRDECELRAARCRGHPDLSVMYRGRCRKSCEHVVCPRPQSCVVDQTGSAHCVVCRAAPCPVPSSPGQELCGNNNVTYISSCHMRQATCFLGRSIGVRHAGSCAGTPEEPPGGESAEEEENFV
Assay [9] has as its target Dickkopf-related protein 1 (Homo sapiens) (UniProt O94907). Put plainly: DKK1 binders on small-molecule microarrays, primary screen, biochemical, small-molecule microarray, 635 nm fluorescence scan (AID 1106).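 Note: score merges emission near 667 nm with signal to noise over three replicate slides.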 As to conditions: DKK1 binding, higher = more signal.
Assay [10] relates to Inhibin beta A chain (activin A). Nature of the assay: INHBA (activin A) binders on microarrays, primary screen, biochemical, small-molecule microarray, 635 nm fluorescence scan (AID 1107).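 Note: mouse activin A protein probed at 4.33 µg/mL on printed slides; score merges bound-protein fluorescence near 667 nm with spot signal-to-noise.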 As to conditions: small-molecule microarray binding, higher = more signal.
In assay [11] the test system is Human papillomavirus type 1a protein E7 (residues 44-93). Nature of the assay: HPV1a E7 fragment binders on microarrays, primary screen, biochemical, small-molecule microarray, residues 44-93, 635 nm fluorescence (AID 1108).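 Note: E7 fragment applied at 1 µg/mL in TBST for 1 h at 4 C; score combines spot fluorescence with its signal to noise ratio.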 As to conditions: small-molecule microarray binding, fluorescence 635 nm; higher = more signal.
Assay [12] can be described thus: modulators of HCV replicon luciferase signal, primary screen, HCV replication inhibitor project, Huh7 cells, luciferase reporter (AID 1109).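 Note: huh7 hepatoma cells harbouring a luciferase neomycin HCV replicon reporter; luciferase luminescence as measure of HCV replicon replication; test concentration not given here.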 As to conditions: 48 h, higher = more signal.
The target in assay [13] is Left-right determination factor 2 (Homo sapiens) (UniProt O00292). Put plainly: LEFTY2 binders on small-molecule microarrays, primary screen, biochemical, small-molecule microarray, 635 nm fluorescence scan (AID 1110). As to conditions: LEFTY2 binding, higher = more signal.
Sequence of Left-right determination factor 2 (Homo sapiens) (O00292 whole entry, looked up): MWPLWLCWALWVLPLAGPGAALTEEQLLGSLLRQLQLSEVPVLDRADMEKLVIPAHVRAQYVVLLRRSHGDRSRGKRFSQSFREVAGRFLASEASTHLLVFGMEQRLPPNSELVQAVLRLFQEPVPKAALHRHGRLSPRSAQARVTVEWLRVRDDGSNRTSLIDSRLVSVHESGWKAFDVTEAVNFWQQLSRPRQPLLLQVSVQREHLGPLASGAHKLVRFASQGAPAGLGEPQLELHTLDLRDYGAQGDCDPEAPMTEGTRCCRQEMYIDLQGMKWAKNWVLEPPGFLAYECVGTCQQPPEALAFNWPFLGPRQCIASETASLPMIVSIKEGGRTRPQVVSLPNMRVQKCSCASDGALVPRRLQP
Assay [14] concerns the target Calmodulin-1 (Homo sapiens) (UniProt P0DP23). Put plainly: CALM1 binders on microarrays, EGTA buffer, profiling panel, biochemical, small-molecule microarray, Cy5-labelled CALM1 (AID 1111).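 Note: labelled calmodulin applied in Tris saline Tween buffer holding calcium plus EGTA and DTT.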 As to conditions: Cy5-CALM1 binding fluorescence, higher = more signal.
Assay [15] shares this target. Nature of the assay: calcium-bound CALM1 binders on microarrays, profiling panel, artefact control for SMM control-protein annotation, biochemical, small-molecule microarray, Cy5-labelled CALM1, plus calcium (AID 1112).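 Note: score merges spot fluorescence with signal to noise from triplicate slides.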 As to conditions: Cy5-CALM1 binding fluorescence, higher = more signal.
Assay [16] in a line: small-molecule microarray binders of probe aWnt5a, primary screen, biochemical, biotinylated probe, 635/667 nm fluorescence (AID 1113).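 Note: score merges 667 nm fluorescence intensity with signal-to-noise per printed feature.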 As to conditions: higher = more signal.
Assay [17] in a line: small-molecule microarray binders of probe aShh, primary screen, biochemical, biotinylated probe, 635/667 nm fluorescence (AID 1114).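 Note: probe is biotin-labelled aShh protein from a stem cell growth factor screen; measures binding of labelled protein to compounds printed on the slide; score merges feature fluorescence at 667 nm with signal-to-noise.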 As to conditions: higher = more signal.
Assay [18] is described as follows: small-molecule microarray binders of probe aNog, primary screen, biochemical, biotinylated probe, 635/667 nm fluorescence (AID 1115).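 Note: probe is biotinylated aNog protein used at 0.15 µg/mL for 1 h at 4 C; z-score combines 667 nm fluorescence of each spot with its signal to noise.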 As to conditions: higher = more signal.
In assay [19] the target is Torsin-1A-interacting protein 1 (Homo sapiens) (UniProt Q5JTV8). Put plainly: LAP1 binders from COS7 cell lysate, primary screen, small-molecule microarray, 635/667 nm fluorescence (AID 1116). As to conditions: COS7-hLAP1 lysate binding, 635 nm fluorescence, higher = more signal.
Sequence of Torsin-1A-interacting protein 1 (Homo sapiens) (Q5JTV8 whole entry, looked up): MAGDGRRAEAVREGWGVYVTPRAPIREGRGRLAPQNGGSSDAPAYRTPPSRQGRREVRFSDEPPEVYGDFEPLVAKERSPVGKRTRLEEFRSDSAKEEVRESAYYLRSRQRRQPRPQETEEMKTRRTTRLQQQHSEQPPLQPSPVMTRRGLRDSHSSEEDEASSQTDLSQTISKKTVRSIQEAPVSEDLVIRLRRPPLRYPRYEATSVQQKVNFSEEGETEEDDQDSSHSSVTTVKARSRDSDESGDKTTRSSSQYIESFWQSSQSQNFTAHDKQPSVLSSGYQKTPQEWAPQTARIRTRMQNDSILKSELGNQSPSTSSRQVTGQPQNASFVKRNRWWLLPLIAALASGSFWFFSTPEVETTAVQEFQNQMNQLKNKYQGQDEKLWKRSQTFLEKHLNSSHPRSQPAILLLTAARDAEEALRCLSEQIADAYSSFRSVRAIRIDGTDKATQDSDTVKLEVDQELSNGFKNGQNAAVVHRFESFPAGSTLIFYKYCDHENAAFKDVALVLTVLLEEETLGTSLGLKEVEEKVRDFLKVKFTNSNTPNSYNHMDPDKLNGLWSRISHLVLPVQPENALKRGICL
For assay [20], the target named is Alpha-bungarotoxin (Bungarus multicinctus) (UniProt P60615). Nature of the assay: alpha-bungarotoxin binders on microarray, profiling panel, artefact control for SMM control protein annotation, biochemical, small-molecule microarray, Alexa647 label, 635/667 nm fluorescence (AID 1117). As to conditions: alpha-BTX-A647 binding fluorescence, higher = more signal.
Sequence of Alpha-bungarotoxin (Bungarus multicinctus) (P60615 whole entry, looked up): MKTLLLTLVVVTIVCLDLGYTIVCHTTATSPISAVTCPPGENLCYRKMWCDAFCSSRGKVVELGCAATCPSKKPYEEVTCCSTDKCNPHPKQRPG

Active and inactive are the calls of the source.

Sequence of Epidermal growth factor receptor (Homo sapiens) (P00533 whole entry, looked up): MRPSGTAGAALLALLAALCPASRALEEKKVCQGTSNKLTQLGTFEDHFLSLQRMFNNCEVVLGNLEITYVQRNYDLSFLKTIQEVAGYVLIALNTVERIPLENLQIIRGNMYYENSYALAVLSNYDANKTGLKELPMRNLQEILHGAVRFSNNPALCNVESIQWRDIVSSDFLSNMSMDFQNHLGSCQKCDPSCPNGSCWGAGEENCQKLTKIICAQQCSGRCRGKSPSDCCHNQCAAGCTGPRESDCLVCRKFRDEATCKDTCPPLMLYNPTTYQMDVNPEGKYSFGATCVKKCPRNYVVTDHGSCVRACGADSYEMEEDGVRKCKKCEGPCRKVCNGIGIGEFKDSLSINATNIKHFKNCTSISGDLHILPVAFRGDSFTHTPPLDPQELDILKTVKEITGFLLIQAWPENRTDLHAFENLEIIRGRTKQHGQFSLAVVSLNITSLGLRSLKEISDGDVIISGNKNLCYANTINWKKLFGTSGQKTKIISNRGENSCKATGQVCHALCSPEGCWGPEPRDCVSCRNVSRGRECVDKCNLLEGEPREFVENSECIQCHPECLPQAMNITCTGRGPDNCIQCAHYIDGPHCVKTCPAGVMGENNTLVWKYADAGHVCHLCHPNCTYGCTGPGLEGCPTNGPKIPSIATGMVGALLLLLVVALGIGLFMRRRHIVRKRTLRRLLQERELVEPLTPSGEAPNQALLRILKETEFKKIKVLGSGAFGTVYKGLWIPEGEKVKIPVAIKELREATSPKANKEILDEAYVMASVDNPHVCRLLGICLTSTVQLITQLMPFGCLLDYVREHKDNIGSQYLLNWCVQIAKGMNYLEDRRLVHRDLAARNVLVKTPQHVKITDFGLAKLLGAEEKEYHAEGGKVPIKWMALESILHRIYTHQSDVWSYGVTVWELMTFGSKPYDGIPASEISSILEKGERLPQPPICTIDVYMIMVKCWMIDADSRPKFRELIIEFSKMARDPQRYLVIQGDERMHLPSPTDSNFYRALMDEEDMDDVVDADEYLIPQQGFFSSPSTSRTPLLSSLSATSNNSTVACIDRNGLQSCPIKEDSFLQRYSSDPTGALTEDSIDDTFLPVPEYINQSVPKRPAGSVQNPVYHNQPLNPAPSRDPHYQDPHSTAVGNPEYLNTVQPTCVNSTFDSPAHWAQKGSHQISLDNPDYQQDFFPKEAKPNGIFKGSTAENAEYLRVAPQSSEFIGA
Sequence of Dickkopf-related protein 1 (Homo sapiens) (O94907 whole entry, looked up): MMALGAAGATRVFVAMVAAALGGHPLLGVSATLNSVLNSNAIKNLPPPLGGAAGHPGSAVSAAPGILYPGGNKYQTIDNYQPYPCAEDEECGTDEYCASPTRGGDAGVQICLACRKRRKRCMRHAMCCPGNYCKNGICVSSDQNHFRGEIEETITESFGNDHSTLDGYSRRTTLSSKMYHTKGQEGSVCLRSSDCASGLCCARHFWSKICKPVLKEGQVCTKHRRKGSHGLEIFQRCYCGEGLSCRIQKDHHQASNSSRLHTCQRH

On to `CC(=O)C1=CCC(c2ccccc2)N(S(=O)(=O)c2ccc(C)cc2)C1` (stereo not given), for which the composite z-score in assay [1] was found to be 1.4; in assay [2], 0.196; in assay [3] it was 0.469; in assay [5], 0.586; in [6], 0.258; in assay [7], 0.255. Further, the composite z-score is 1.01 in assay [8]; 0.0538 in assay [9]; 1.12 in [10]; 1.41 in [11]; 0.034 in [13]; -0.105 in assay [14]. Moreover, the composite z-score in assay [15] is -0.163; in assay [16], -0.0758; in assay [17] it was 0.156; in assay [18] it was 0.471; in [19] it was 1.28; in assay [20], 0.19. For the same compound, the z-score in assay [4] was 0.0149 (inactive); in [12], -0.975.
As to `CCCCC(O)C1C=CC2C(=O)N(C3CCCCC3)C(=O)C2N1Nc1ccc(OC)cc1` (stereo not given), the composite z-score in [1] was 0.637; in [2] it was 0.298; in assay [3], 0.948; in assay [5], 0.517; in [6] it was 1.28; in assay [7], -0.0301. Further, the composite z-score is 1.12 in assay [8]; -0.517 in assay [9]; 0.943 in assay [10]; 1.4 in assay [11]; 0.0786 in assay [13]; 1.05 in assay [14]. Moreover, the composite z-score was 0.304 in assay [15]; -0.0405 in assay [16]; 0.13 in assay [17]; 0.712 in assay [18]; 0.624 in assay [19]; 0.914 in [20]. Also, the z-score in assay [4] was -0.221 (inactive); in assay [12] it was -0.385.
As for `COc1ccc(CCNC(=O)[C@@]2(Sc3ccc(C)cc3)CC(=O)N(Cc3ccccc3Cl)[C@@H]2c2ccc(CO)cc2I)cc1`, the composite z-score in assay [1] was 0.661; in [2] it was 0.195; in assay [3], 0.989; in assay [5] it was -0.778; in assay [6] it was 0.351; in assay [7] it was -1.08. Further, the composite z-score in [8] is -0.78; in assay [9], -1.15; in assay [10] it was 1.24; in assay [11], 0.552; in assay [13], -0.736; in [14] it was -0.252. Further, the composite z-score in assay [15] was -0.0371; in [16], -0.184; in [17], 0.157; in assay [18], 0.384; in assay [19], 1.08; in [20] it was 0.42. Further, the z-score is -1.1 (inactive) in [4] and -1.98 in assay [12].
With `COCCOC(=O)N1C(=O)[C@@]2(c3cc(C#CCNC(N)=O)ccc31)[C@H](c1ccc(O)cc1)N1[C@H](c3ccccc3)[C@H](c3ccccc3)OC(=O)[C@H]1[C@@H]2C(=O)Nc1nc2ccccc2s1`, the composite z-score in assay [1] was found to be 0.809; in assay [2] it was 0.668; in [3], 0.476; in assay [5] it was 1.14; in [6] it was 0.306; in assay [7] it was 0.228. The composite z-score was 0.85 in assay [8]; 0.562 in assay [9]; 0.815 in assay [10]; 0.793 in [11]; 0.691 in assay [13]; 1.41 in assay [14]. Besides, the composite z-score in [15] is 0.707; in assay [16] it was -0.0242; in assay [17] it was -0.0626; in [18], 0.167; in [19] it was 0.0164; in [20], 1.1. Also, the z-score in assay [4] is -0.564 (inactive); in assay [12] it was 0.171.
As for `COCCOC(=O)N1C(=O)[C@@]2(c3cc(C#CCC(C(=O)OC)C(=O)OC)ccc31)[C@H](c1ccccc1OCCO)N1[C@H](c3ccccc3)[C@H](c3ccccc3)OC(=O)[C@H]1[C@@H]2C(N)=O`, the composite z-score in assay [1] came out at 1.38; in [2], 0.152; in [3], 0.188; in [5] it was 1.22; in [6], 1.31; in assay [7], 0.249. Also, the composite z-score came out at 1.13 in assay [8]; 0.451 in assay [9]; 0.0274 in assay [10]; 0.22 in assay [11]; 0.32 in assay [13]; 1.25 in assay [14]. Also, the composite z-score is 0.648 in assay [15]; 0.027 in assay [16]; -0.0055 in [17]; 0.141 in [18]; 1.21 in assay [19]; 2.37 in assay [20]. Besides, the values for the z-score in assay [4] and in [12] were -5.03 (inactive) and -2.2, respectively.

(Values after PubChem BioAssay.)
